# Inconclusive results are not listed. Activity calls are given as the source filed them. Rule for the calls, unless noted: active = hit-call score of the fitted dose curve at least 0.9, where 1 is the maximum; inconclusive = response in the unintended direction; inactive = score below 0.9.
# How the values were obtained:
# [1] = CCTE_Mundy_HCI_iCellGluta_NOG_NeuriteLength: CCTE's Neurite Outgrowth Assay in iCellGluta cells for Neurite Length, Mundy Lab (AID 2284318)
# Method in brief: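 Automated high-content imaging of betaIII-tubulin (Alexa Fluor-488) and Hoechst-stained cells gave neurite length, normalized to the DMSO baseline.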
# [2] = tested on: IYD (gene 389434); assay: CCTE_GLTED_hIYD: CCTE's human Iodotyrosine Deiodinase (xIYD) Inhibition Assay, Great Lakes Toxicology and Ecology Division (GLTED) Lab (AID 2284317);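 note: cell-free human IYD enzyme made in baculovirus insect cells; iodide freed from monoiodotyrosine measured by cerium arsenite color change at 420 nm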
# Method in brief: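 Human IYD expressed in a baculovirus-insect cell system was incubated 3 h with monoiodotyrosine and test chemical. Released iodide, separated on Dowex columns, was quantified by the Sandell-Kolthoff reaction at 420 nm; plates were normalized to MNT and DMSO/NaOH controls.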
# [3] = CCTE_Deisenroth_5AR_NBTE_donor: CCTE's 5alpha-reductase NanoBRET Target Engagement Assay […], Deisenroth Lab (AID 2284319; active = hit-call score of the fitted dose curve at least 0.9, where 1 is the maximum; inactive = score below 0.9); conditions: actives raise or lower the signal
# Method in brief: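 HEK293T cells were reverse transfected with an SRD5A2-NanoLuc vector for 20 h, exposed to test chemical (8 points, 10 nM - 29.9 uM) for 3 h, then testosterone tracer for 2 h more. Donor luminescence (460 nm) was read; bidirectional fit versus DMSO.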
# [4] = CCTE_Deisenroth_5AR_NBTE_acceptor: CCTE's 5alpha-reductase NanoBRET Target Engagement Assay - Autofluorescence Screen, Deisenroth Lab (AID 2284321; active = hit-call score of the fitted dose curve at least 0.9, where 1 is the maximum; inactive = score below 0.9;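 note: compound fluorescence in the acceptor channel under 460 nm excitation flags autofluorescence artifacts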); conditions: actives raise or lower the signal
# Method in brief: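 HEK293T cell-based NanoBRET assay read 5 h after dosing; this acceptor channel serves as an autofluorescence artifact screen. Chemicals at nominal 100 uM were scanned in three independent runs (n=3), excitation 460 nm. Fitting was bidirectional versus DMSO baseline.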
# [5] = tested on: SRD5A2 (gene 6716); assay: CCTE_Deisenroth_5AR_NBTE_ratio: CCTE's 5alpha-reductase NanoBRET Target Engagement Assay - Ratio, Deisenroth Lab (AID 2284322; active = hit-call score of the fitted dose curve at least 0.9, where 1 is the maximum; inactive = score below 0.9); conditions: actives raise or lower the signal
# Method in brief: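 Reverse-transfect HEK293T with pNLF1-C-SRD5A2, express 20 h. Pre-incubate cells with chemical 3 h (8-point series, 10 nM - 29.9 uM, duplicate). Add testosterone tracer, 2 h more. Add substrate/inhibitor, read donor and acceptor emission.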
# [6] = CCTE_Deisenroth_DEVTOX-GLR_legacy_CellCount: (Legacy) Viability Assessment in CCTE's DevTox GLR-Endo Assay, Deisenroth Lab (AID 2284331; active = hit-call score of the fitted dose curve at least 0.9, where 1 is the maximum; inactive = score below 0.9); conditions: actives raise or lower the signal
# Method in brief: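 RUES2-GLR human pluripotent cells were seeded 24 h, then differentiated 48 h with two compound doses at 24 h intervals (10-point, 1 nM - 200 uM). Fixed nuclei were imaged and counted; bidirectional fitting versus 0.2% DMSO.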
# [7] = tested on: TTR (gene 7276); assay: CCTE_GLTED_hTTR_0.5uM: CCTE's human Transthyretin (hTTR) Inhibition Assay, with 0.5uM TTR, Great Lakes Toxicology and Ecology Division (GLTED) Lab (AID 2284320; active = hit-call score of the fitted dose curve at least 0.9, where 1 is the maximum; inactive = score below 0.9)
# Method in brief: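 Cell-free displacement assay in which human TTR at 0.5 uM was incubated with test chemical for 2 h. Displacement of the ANSA probe was read by fluorescence at 380 nm excitation/475 nm emission. Loss of signal was fitted in the positive direction versus DMSO.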
# [8] = IUF_NPC2-5_cytotoxicity_72hr: Cytotoxicity Assessment at 72 hours in the Leibniz Research Institute for Environmental Medicine (IUF) Neural Progenitor Cell Migration and Differentiation Assay for Cytotoxicity (NPC2-5) (AID 2284306);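 note: LDH release into supernatant measured by resorufin fluorescence marking membrane damage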
# Method in brief: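 Membrane integrity loss was scored from fluorescence (RFU) of resorufin generated by LDH in culture supernatant, 72 h after dosing. Differentiating human progenitor spheres received seven serial compound concentrations alongside a solvent control.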
# [9] = IUF_NPC2-5_cytotoxicity_120hr: Cytotoxicity Assessment at 120 hours in the Leibniz Research Institute for Environmental Medicine (IUF) Neural Progenitor Cell Migration and Differentiation Assay (NPC2-5) (AID 2284307);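 for AC50: LDH released into supernatant as membrane damage marker via resorufin fluorescence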
# Method in brief: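 Human fetal neural progenitor spheres (0.3 mm, GW 16-19 cortex) were plated on poly-D-lysine/laminin in N2 differentiation medium and exposed for 120 h, with half-medium refresh at day 3. LDH release into supernatant was read by resorufin fluorescence.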
# [10] = IUF_NPC2-5_cell_number_120hr: Cell Number Assessment at 120 hours in the Leibniz Research Institute for Environmental Medicine (IUF) Neural Progenitor Cell Migration and Differentiation Assay (NPC2-5) (AID 2284308; active = hit-call score of the fitted dose curve at least 0.9, where 1 is the maximum; inactive = score below 0.9;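 note: count of Hoechst-stained nuclei in migration zone around plated human neural progenitor spheres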)
# Method in brief: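 Primary human fetal neural progenitor spheres (GW 16-19, 0.3 mm) plated on poly-D-lysine/laminin in N2 differentiation medium, exposed from day 0 for 120 h with half-medium refresh at day 3; Hoechst-positive nuclei counted in migration area versus DMSO control.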
# [11] = IUF_NPC2-5_viability_120hr: Viability Assessment at 120 hours in the Leibniz Research Institute for Environmental Medicine (IUF) Neural Progenitor Cell Migration and Differentiation Assay (NPC2-5) (AID 2284312; active = hit-call score of the fitted dose curve at least 0.9, where 1 is the maximum; inactive = score below 0.9)
# Method in brief: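 Alamar blue resorufin fluorescence read after 5 days of differentiation, with compound present from day 0 and replenished at day 3. Primary hNPC spheres on laminin-coated plates, 37C; seven concentrations plus solvent control, fitted against DMSO.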
# [12] = TAMU_PeakParms_SingleDonor1434_Asystole: Texas A&M University (TAMU) 1.5-hr Human Induced Pluripotent Stem Cell (iPSC)-derived Cardiomyocytes Calcium (Ca+2) Flux Assay for Cardiotoxicity: Asystole (quiescence of beating) (AID 2284328)
# Method in brief: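 Average Ca2+-flux peak frequency (beats/s) was recorded in single-donor iPSC-derived cardiomyocytes after 90 min exposure (0.2–100 uM final, 0.5% DMSO). Asystole POD set as EC95 against DMSO, no preprocessing.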
# [13] = tested on: Brachyury (BRA) Protein Expression, Deisenroth Lab, TBXT (gene 6862); assay: CCTE_Deisenroth_DEVTOX-GLR_legacy_Bra: (Legacy) CCTE's DevTox GLR-Endo Assay Evaluation of Brachyury (BRA) Protein Expression, Deisenroth Lab (AID 2284329; active = hit-call score of the fitted dose curve at least 0.9, where 1 is the maximum; inactive = score below 0.9)
# Method in brief: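 Human pluripotent RUES2-GLR line was exposed twice during 48 h differentiation to a 10-point series, 1 nM - 200 uM. Fraction of Bra-positive cells was scored by imaging against pluripotent baseline and fitted after 0.2% DMSO subtraction.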
# [14] = IUF_NPC1_cytotoxicity_72hr: Cytotoxicity Assessment at 72 hours in the Leibniz Research Institute for Environmental Medicine (IUF) Neural Progenitor Cell Proliferation Assay (NPC1) (AID 2284332);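 note: rising LDH signal means more cytotoxicity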
# Method in brief: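 Single human fetal cortex neural progenitor spheres (GW 16-19, 0.25-0.35 mm) in EGF/FGF proliferation medium were exposed to compound for 72 h at 37C without renewal. Medium LDH release was read as resorufin fluorescence and fitted as gain-of-signal.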
# [15] = VALA_TUBHUV_Agonist_CellCount: Viability Assessment in the VALA Sciences human Umbilical Vein Endothelial Tubule Formation (TUBHUV) Agonism Assay (AID 2284309)
# Method in brief: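 HUVEC co-cultured 1:3 with HDF for 3 days in 10 ng/ml VEGF, then compounds added in VEGF medium for a further 3 days (72 h). Nuclear-stain/CD31 imaging cell count. Positive-direction fit versus 0.1% DMSO vehicle.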
# [16] = VALA_TUBIPS_Agonist_TubuleLength: VALA Sciences human iPS-derived Endothelial Tubule Formation (TUBIPS) Agonism Assay (AID 2284311)
# Method in brief: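 Human iPS-derived endothelial cells were exposed to compound for 72 h. Tubule formation was imaged by high-content fluorescence and scored as gain of signal relative to DMSO vehicle (agonist mode).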
# [17] = VALA_TUBIPS_Antagonist_TubuleLength: VALA Sciences human iPS-derived Endothelial Tubule Formation (TUBIPS) Antagonist Assay (AID 2284313)
# Method in brief: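 Cells grown 3 days with 10 ng/ml VEGF, then exposed to compounds in VEGF medium for another 3 days. After fixation, nuclear stain and CD31 immunofluorescence imaging gave mean total tubule length against 0.1% DMSO; suramin (100 uM) inhibition control.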
# [18] = VALA_MIGHUV2_WoundArea: VALA Sciences human Umbilical Vein Endothelial Cell Migration (MIGHUV) Assay, Area of Scratch Wound after Recovery (AID 2284316)
# Method in brief: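 HUVEC seeded at 9000 cells/well, scratched after 24 h; test chemical added within 30 min, 6-point concentration response in triplicate (0.1% DMSO vehicle). After 24 h wound recovery, cells fixed and Hoechst-stained nuclei in wound area imaged; Cytochalasin D reference control.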
# [19] = VALA_TUBIPS_Antagonist_CellCount: Viability Assessment in the VALA Sciences human iPS-derived Endothelial Tubule Formation (TUBIPS) Antagonism Assay (AID 2284335)
# [20] = VALA_MIGHUV1_ScratchOnly_WoundArea: VALA Sciences human Umbilical Vein Endothelial Cell Migration (MIGHUV) Assay, Area of Scratch Wound Inhibited Recovery (AID 2284336)
# Method in brief: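 HUVEC monolayers (9000 cells/well) were scratched after 24 h, dosed within 30 min (six concentrations, triplicate, 0.1% DMSO), allowed 24 h recovery, then fixed. Hoechst-stained nuclei in the wound imaged; cytochalasin D as reference.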
smiles,measurement,setting,value
OCC(F)(F)C(F)(F)C(F)(F)C(F)(F)C(F)(F)C(F)(F)C(F)(F)C(F)(F)C(F)(F)C(F)(F)C(F)(F)F,outcome,[1],inactive
CCCCCCCCCCCC,AC50,[2],38.4 µM (active)
same,outcome,[3],inactive
same,outcome,[4],inactive
same,outcome,[5],inactive
C=CC(=O)OCCC(F)(F)C(F)(F)C(F)(F)C(F)(F)C(F)(F)C(F)(F)C(F)(F)C(F)(F)F,outcome,[1],inactive
CCCCCCCCCCCCOS(=O)(=O)O,AC50,[3],50 µM (active)
same,AC50,[4],44.8 µM (active)
same,AC50,[5],83.9 µM (active)
O=C1OC2(c3ccccc31)c1cc(I)c(O)c(I)c1Oc1c2cc(I)c(O)c1I,AC50,[3],2.23 µM (active)
same,AC50,[4],1.79 µM (active)
same,AC50,[5],6 µM (active)
CN(Cc1cnc2nc(N)nc(N)c2n1)c1ccc(C(=O)N[C@@H](CCC(=O)O)C(=O)O)cc1,AC50,[6],0.359 µM (active)
CN(C)CCOC(c1ccccc1)c1ccccc1,AC50,[6],63.9 µM (active)
Cc1cc(Cc2cc(C)cc(C(C)(C)C)c2O)c(O)c(C(C)(C)C)c1,AC50,[2],24.2 µM (active)
O=C(O)CCC(F)(F)C(F)(F)C(F)(F)C(F)(F)C(F)(F)F,AC50,[7],3.12 µM (active)
O=P(O)(O)CCC(F)(F)C(F)(F)C(F)(F)C(F)(F)C(F)(F)C(F)(F)C(F)(F)C(F)(F)F,outcome,[2],inactive
same,outcome,[1],inactive
same,AC50,[7],2.24 µM (active)
O=C1NS(=O)(=O)c2ccccc21,outcome,[8],inactive
same,outcome,[9],inactive
same,outcome,[10],inactive
same,outcome,[11],inactive
same,outcome,[1],inactive
same,outcome,[12],inactive
same,outcome,[13],inactive
same,outcome,[6],inactive
same,outcome,[14],inactive
CCCCCCCCCCCCOC(=O)c1cc(O)c(O)c(O)c1,AC50,[2],22.9 µM (active)
O=C(CCCN1CCC(O)(c2ccc(Cl)cc2)CC1)c1ccc(F)cc1,outcome,[8],inactive
same,AC50,[9],1.98 µM (active)
same,outcome,[10],inactive
same,outcome,[15],inactive
same,outcome,[16],inactive
same,outcome,[11],inactive
same,outcome,[17],inactive
same,outcome,[18],inactive
same,outcome,[14],inactive
same,outcome,[19],inactive
same,outcome,[20],inactive
